Source: PubChem BioAssay (Tox21)
Inconclusive results are not listed. The source made the active and inactive calls. Unless noted, the call rests on the fitted dose curve.

What was measured:
[1] = Nuclear factor erythroid 2-related factor 2/antioxidant responsive element (Nrf2/ARE) small molecule agonists: qHTS cell viability counter screen in human keratinocytes (AID 1919968; active means well fitted curve in the direction sought with a large enough effect in the repeat runs; an effect the other way counts as inactive or inconclusive; further: nearly all actives have a fitted effect of over 55% in size; further: potency means the concentration at half of the fitted maximal effect)
Method in brief: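 Measured as CellTiter-Fluor fluorescence, this readout tracks cytotoxicity in the same wells as the ARE-luciferase screen. HaCaT reporter cells (1,500/well) received compounds after a 5 h pre-incubation and were exposed for 23 h.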

[2] = biological target: Gonadotropin-releasing hormone receptor (Homo sapiens) (UniProt P30968); assay: Human gonadotropin-releasing hormone receptor (GnRHR) small molecule agonists, calcium flux assay in GnRHR-HEK293 cells (AID 1920063); further: nearly all actives have a fitted effect of over 35% in size
Method in brief: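 Fluorescence kinetics (480 nm excitation, 540 nm emission; 3 min, 1 s steps) report calcium mobilisation in human GnRHR-HEK293 cells in agonist mode. Dye incubation: 1 h, 37 C.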

[3] = biological target: KiSS-1 receptor (Homo sapiens) (UniProt Q969F8); assay: Human kisspeptin (KISS1R) small molecule agonists, calcium flux assay in KISS1R-HEK293 cells (AID 1920064; active means well fitted curve in the direction sought with a large enough effect in the repeat runs; an effect the other way counts as inactive or inconclusive)
Method in brief: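 Measures KISS1R agonism through calcium-sensitive dye fluorescence in stably transfected HEK293 cells, read for 3 min after pin-tool compound delivery; 15-point titrations in triplicate.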

[4] = G protein-coupled receptor (GPCR) small molecule agonists, calcium flux assay: HEK293 wild type cell line counter screen (AID 1920065)
Method in brief: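 Readout: fluorescence at 480 nm excitation/540 nm emission, sampled at 1 s intervals for 3 min. Cells had been cultured 18 h, then dye-loaded 1 h at 37 C before compound or ATP addition.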

[5] = p53 small molecule agonists, cell-based qHTS assay with human liver microsomes (AID 1963577)
Method in brief: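 Compounds act here after metabolic activation: human liver microsomes and NADPH, both at 0.5 mg/mL final, were co-added to p53RE-bla cells. Incubation ran 16 h at 37 C, followed by LiveBLAzer detection.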

[6] = p53 small molecule agonists, cell-based qHTS assay with rat liver microsomes (AID 1963578)
Method in brief: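 Read-out is beta-lactamase reporter fluorescence (LiveBLAzer, 2 h, room temperature, dark) in p53RE-bla cells treated 16 h at 37 C with compound, rat liver microsomes and NADPH, both 0.5 mg/mL final.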

[7] = p53 small molecule agonists, cell-based qHTS assay with human liver microsomes: qHTS cell viability counter screen (AID 1963579); further: nearly all actives have a fitted effect of over 45% in size
Method in brief: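 Cells carrying the p53 response-element beta-lactamase reporter are treated for 16 h at 37 C with test compounds in the presence of human liver microsomes and NADPH (both 0.5 mg/mL final); ATP-based CellTiter-Glo luminescence then reports viability.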

[8] = p53 small molecule agonists, cell-based qHTS assay with rat liver microsomes: qHTS cell viability counter screen (AID 1963580); further: nearly all actives have a fitted effect of over 45% in size; further: potency means the concentration at half of the fitted maximal effect
Method in brief: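 In HCT-116 cells carrying a p53 response element-bla reporter, compounds were metabolically activated in situ by rat liver microsomes with NADPH over 16 h. Cell ATP content then served as the cytotoxicity measure.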

[9] = p53 small molecule agonists, cell-based qHTS assay: qHTS cell viability counter screen (AID 1963581); further: nearly all actives have a fitted effect of over 45% in size; further: potency means the concentration at half of the fitted maximal effect
Method in brief: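 In the same plates used for the p53 bla reporter, HCT-116 cells given compounds for 16 h at 37 C received CellTiter-Glo; luminescence was recorded 30 min later at room temperature.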

[10] = biological target: 5-hydroxytryptamine receptor 2A (Homo sapiens) (UniProt P28223); assay: 5-hydroxytryptamine receptor 2A (HTR2A) small molecule antagonists, cell-based qHTS assay (AID 1963586); further: nearly all actives have a fitted effect of over 45% in size
Method in brief: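 Antagonist-mode intracellular calcium assay: DOI (4 nM) added after 5 min compound pre-incubation at room temperature to dye-loaded HTR2A-CHO cells. Fluorescence followed for 3 min, sampled every second.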

[11] = biological target: 5-hydroxytryptamine receptor 2A (Homo sapiens) (UniProt P28223); assay: 5-hydroxytryptamine receptor 2A (HTR2A) small molecule agonists, cell-based qHTS assay (AID 1963587); further: nearly all actives have a fitted effect of over 30% in size
Method in brief: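 HTR2A-CHO cells, plated 18 h at 37 C/5% CO2, dye-loaded 1 h at 37 C; compounds in DMSO added by pin tool (agonist mode). Intracellular calcium flux read as kinetic fluorescence on FDSS over 2 min at 1 s intervals.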

[12] = biological target: Muscarinic acetylcholine receptor M1 (Homo sapiens) (UniProt P11229); assay: Cholinergic receptor muscarinic 1 (CHRM1) small molecule antagonists, cell-based qHTS assay (AID 1963588); further: nearly all actives have a fitted effect of over 40% in size; further: potency means the concentration at half of the fitted maximal effect
Method in brief: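 CHRM1-CHO calcium-flux assay, antagonist mode. Cells were seeded 18 h, dye-loaded 1 h at 37 C and given compound for 5 min at RT, then acetylcholine was added at 50nM. FDSS fluorescence was read 3 min; 15 concentrations, three runs.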

[13] = biological target: Muscarinic acetylcholine receptor M1 (Homo sapiens) (UniProt P11229); assay: Cholinergic receptor muscarinic 1 (CHRM1) small molecule agonists, cell-based qHTS assay (AID 1963589); further: nearly all actives have a fitted effect of over 35% in size
Method in brief: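 Each compound was tested at 15 concentrations across three independent runs on dye-loaded CHO cells stably expressing human CHRM1, reading intracellular calcium fluorescence kinetically at 1 sec intervals.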

[14] = cAMP Responsive Elements (CRE) small molecule agonists, cell-based qHTS assay (AID 1963590)
Method in brief: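 Cell line: CRE-bla HEK 293T; medium DMEM/10% dialyzed FBS/0.1 mM NEAA/1 mM pyruvate/25 mM HEPES; 3 h compound exposure; beta-lactamase FRET readout after 2 h substrate loading at RT.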

[15] = cAMP Responsive Elements (CRE) small molecule antagonists, cell-based qHTS assay (AID 1963591; active means well fitted inhibition curve with a large enough effect in the signal ratio in the repeat runs, not every such curve was filed as active; the % refers to the signal ratio)
Method in brief: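 Inhibition of NKH477-driven (0.25 uM final) CRE-beta-lactamase signal in HEK293T cells, 3 h compound exposure at 37 °C, detected by FRET substrate fluorescence.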

[16] = biological target: Beta-2 adrenergic receptor (Homo sapiens) (UniProt P07550); assay: Adrenergic beta2 receptor (ADRB2) small molecule antagonists, cell-based qHTS assay (AID 1963592); further: series mostly up to about 92 µM; nearly all actives have a fitted effect of over 50% in size
Method in brief: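 Cells (CHO, stable ADRB2 overexpression) incubated 18-20hr at 37C; compounds added from DMSO; agonist mix (1nM isoproterenol, 100uM IBMX, 25uM Ro-20-1724) added; 0.5hr RT; d2-cAMP and anti-cAMP-cryptate added; 1hr RT; 665/615 nm read.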

[17] = biological target: Beta-2 adrenergic receptor (Homo sapiens) (UniProt P07550); assay: Adrenergic beta2 receptor (ADRB2) small molecule agonists, cell-based qHTS assay (AID 1963593);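 further: CHO cells stably overexpressing human ADRB2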
Method in brief: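 CHO cells stably over-expressing ADRB2 were plated overnight at 37C, then dosed with compounds plus a stimulation mix containing 100uM IBMX and 25uM Ro-20-1724 for 0.5hr at room temperature. cAMP was measured by HTRF competition, 1hr.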

[18] = biological target: D(2) dopamine receptor (Homo sapiens) (UniProt P14416); assay: Dopamine D2 receptor (DRD2) small molecule agonists, cell-based qHTS assay (AID 1963594); further: nearly all actives have a fitted effect of over 35% in size
Method in brief: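 HEK293 cells stably expressing DRD2 were cultured 24 h at 37 C, then given Ro20-1724 (0.1 mM final) and compounds for 10 min at room temperature. NKH477 (200nM) was then added for 30 min. cAMP was read by HTRF.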

[19] = biological target: D(2) dopamine receptor (Homo sapiens) (UniProt P14416); assay: Dopamine D2 receptor (DRD2) small molecule antagonists, cell-based qHTS assay (AID 1963595; active means well fitted inhibition curve with a large enough effect in the signal ratio in the repeat runs, with a control signal flat; the % refers to the signal ratio)
Method in brief: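 HEK293 cells stably expressing DRD2, preincubated with 0.1 mM Ro20-1724 and compounds 10 min, were stimulated with 200 nM NKH477 plus 12 nM quinpirole for 30 min at room temperature; cAMP measured by HTRF (665/620 nm).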

[20] = p53 small molecule agonists, cell-based qHTS assay (AID 1963582; active means well fitted activation curve with a large enough effect in the signal ratio in the repeat runs, not every such curve was filed as active; the % refers to the signal ratio)
Method in brief: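 Compounds are pin-transferred in DMSO onto p53RE-bla cells and incubated 16 h at 37 C. The B/G FRET beta-lactamase substrate is then applied for 2 h at RT and fluorescence recorded.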

Measured: Potency

Chain of Beta-2 adrenergic receptor (Homo sapiens) (P07550 whole entry, looked up): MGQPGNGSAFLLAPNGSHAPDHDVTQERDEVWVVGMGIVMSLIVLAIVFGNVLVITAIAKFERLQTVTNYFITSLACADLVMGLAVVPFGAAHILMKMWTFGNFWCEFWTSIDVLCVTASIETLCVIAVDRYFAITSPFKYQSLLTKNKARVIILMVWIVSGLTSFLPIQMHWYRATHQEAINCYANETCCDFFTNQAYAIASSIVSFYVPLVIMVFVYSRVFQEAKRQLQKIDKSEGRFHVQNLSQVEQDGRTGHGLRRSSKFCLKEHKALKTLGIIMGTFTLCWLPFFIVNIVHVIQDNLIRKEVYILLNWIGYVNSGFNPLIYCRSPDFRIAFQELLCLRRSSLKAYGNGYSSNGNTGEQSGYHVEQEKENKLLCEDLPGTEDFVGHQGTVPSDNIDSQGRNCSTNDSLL
Chain of D(2) dopamine receptor (Homo sapiens) (P14416 whole entry, looked up): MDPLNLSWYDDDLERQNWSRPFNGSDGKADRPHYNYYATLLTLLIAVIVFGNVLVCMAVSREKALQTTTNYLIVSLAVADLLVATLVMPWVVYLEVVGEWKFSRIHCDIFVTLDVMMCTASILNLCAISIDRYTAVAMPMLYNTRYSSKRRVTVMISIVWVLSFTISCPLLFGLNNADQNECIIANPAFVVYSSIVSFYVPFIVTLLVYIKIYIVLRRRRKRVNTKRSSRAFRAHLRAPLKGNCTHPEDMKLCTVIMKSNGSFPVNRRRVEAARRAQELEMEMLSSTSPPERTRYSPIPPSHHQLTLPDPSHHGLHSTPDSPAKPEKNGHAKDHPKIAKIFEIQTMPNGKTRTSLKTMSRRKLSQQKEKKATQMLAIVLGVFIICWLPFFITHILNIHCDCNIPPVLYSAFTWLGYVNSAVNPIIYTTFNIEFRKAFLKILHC
Chain of 5-hydroxytryptamine receptor 2A (Homo sapiens) (P28223 whole entry, looked up): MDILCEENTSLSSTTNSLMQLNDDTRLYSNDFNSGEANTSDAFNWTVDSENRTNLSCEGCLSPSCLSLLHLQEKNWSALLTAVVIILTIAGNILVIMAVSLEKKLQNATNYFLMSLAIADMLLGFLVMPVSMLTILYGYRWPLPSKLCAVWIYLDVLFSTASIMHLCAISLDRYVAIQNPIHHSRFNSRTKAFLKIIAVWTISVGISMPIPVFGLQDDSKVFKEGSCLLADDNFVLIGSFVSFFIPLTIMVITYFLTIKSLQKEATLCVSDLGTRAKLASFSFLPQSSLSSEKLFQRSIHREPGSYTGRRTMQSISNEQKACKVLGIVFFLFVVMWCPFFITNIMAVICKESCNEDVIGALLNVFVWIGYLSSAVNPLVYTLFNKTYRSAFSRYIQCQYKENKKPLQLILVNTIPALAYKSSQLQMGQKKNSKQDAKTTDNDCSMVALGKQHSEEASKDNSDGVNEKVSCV
Chain of Gonadotropin-releasing hormone receptor (Homo sapiens) (P30968 whole entry, looked up): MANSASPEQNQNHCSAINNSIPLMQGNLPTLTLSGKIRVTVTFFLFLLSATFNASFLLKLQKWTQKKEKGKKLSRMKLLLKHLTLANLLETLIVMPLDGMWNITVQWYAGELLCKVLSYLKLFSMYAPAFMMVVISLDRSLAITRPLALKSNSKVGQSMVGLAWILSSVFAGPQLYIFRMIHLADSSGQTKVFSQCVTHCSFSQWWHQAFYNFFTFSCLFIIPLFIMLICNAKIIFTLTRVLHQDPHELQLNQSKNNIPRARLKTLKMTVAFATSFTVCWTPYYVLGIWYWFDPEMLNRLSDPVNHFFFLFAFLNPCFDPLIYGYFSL
Chain of Muscarinic acetylcholine receptor M1 (Homo sapiens) (P11229 whole entry, looked up): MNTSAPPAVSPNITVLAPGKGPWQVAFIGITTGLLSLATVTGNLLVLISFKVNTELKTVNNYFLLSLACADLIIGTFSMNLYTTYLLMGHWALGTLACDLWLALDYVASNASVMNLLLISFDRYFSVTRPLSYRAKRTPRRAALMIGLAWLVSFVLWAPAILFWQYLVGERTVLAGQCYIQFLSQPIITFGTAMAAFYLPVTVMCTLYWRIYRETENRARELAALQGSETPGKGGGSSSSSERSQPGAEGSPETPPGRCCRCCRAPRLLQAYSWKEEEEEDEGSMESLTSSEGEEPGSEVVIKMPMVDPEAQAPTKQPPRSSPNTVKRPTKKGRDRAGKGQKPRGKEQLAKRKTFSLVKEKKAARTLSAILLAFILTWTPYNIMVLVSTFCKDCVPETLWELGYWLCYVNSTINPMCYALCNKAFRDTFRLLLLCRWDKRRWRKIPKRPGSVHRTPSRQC
Chain of KiSS-1 receptor (Homo sapiens) (Q969F8 whole entry, looked up): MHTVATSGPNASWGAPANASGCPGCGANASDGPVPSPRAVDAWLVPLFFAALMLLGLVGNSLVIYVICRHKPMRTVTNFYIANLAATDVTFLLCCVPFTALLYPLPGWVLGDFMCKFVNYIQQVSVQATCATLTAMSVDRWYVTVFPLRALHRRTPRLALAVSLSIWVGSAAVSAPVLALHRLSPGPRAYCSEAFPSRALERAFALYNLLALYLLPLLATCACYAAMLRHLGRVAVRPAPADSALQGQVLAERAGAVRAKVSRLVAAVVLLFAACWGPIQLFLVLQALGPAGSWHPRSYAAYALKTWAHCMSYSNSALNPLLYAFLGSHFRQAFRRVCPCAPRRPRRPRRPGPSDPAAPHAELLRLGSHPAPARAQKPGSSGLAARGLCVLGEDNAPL

Cc1ccc(N)cc1
not listed: [20]
inactive: all other assays above

Nc1ccccc1
not listed: [20]
inactive: all other assays above

Clc1nc(Cl)nc(Cl)n1
not listed: [14] | [15] | [17]
inactive: all other assays above

CCCCCCCCCCCCCl
inactive: all assays above

CNC(=O)O/N=C/C(C)(C)S(C)=O (configuration not stated)
not listed: [15] | [17]
inactive: all other assays above

C=CC(=O)OC(C)(C)C
not listed: [17]
inactive: all other assays above

CCOP(OCC)OCC
not listed: [17]
inactive: all other assays above

[O-][Cl+2]([O-])O
not listed: [13]
inactive: all other assays above

O=NN1CCCCCC1
not listed: [17]
inactive: all other assays above

CN1CSC(=S)N(C)C1
active: [1] 2.72 µM | [8] 20.3 µM
not listed: [15] | [17] | [19]
inactive: all other assays above

OC(O)C(Cl)(Cl)Cl
not listed: [15] | [17] | [18]
inactive: all other assays above

COC(=O)NC(=S)Nc1ccccc1NC(=S)NC(=O)OC
not listed: [10] | [14]
inactive: all other assays above

NCC(O)c1ccc(O)cc1 (configuration not stated)
not listed: [11]
inactive: all other assays above

Clc1ccc(C(c2ccc(Cl)cc2)C(Cl)Cl)cc1
active: [1] 27.8 µM | [9] 41.4 µM | [12] 0.135 µM
not listed: [14] | [16] | [17]
inactive: all other assays above
